Assay results as given in PubChem BioAssay AID2284350 (EPA ToxCast).
Inconclusive results are not listed. Calls of active or inactive are those of the source. The calls were made as follows: active = hit-call score of the fitted dose curve at least 0.9, where 1 is the maximum; inconclusive = response in the unintended direction; inactive = score below 0.9.

Test system: zebrafish Peroxisome Proliferator-activated Receptor alpha (PPARa), gene 563298
Assay: ATG_zfPPARa_EcoTox2: Attagene TRANS-FACTORIAL EcoTox-2 HepG2 Assay for zebrafish Peroxisome Proliferator-activated Receptor alpha (PPARa)
Protocol: ATG_EcoTox2 is a cell-based, multiplexed assay created by modifying the existing Attagene TRANS-FACTORIAL system to include a panel of nuclear receptors from some or all the following species: human (Homo sapiens), african clawed frog (Xenopus laevis), rainbow trout (Oncorhynchus mykiss), japanese medaka (Oryzias latipes), and zebrafish (Danio rerio). The ECOTOX2-FACTORIAL format uses HepG2, a human liver cell line, with measurements taken at 24 hours after chemical dosing in a 24-well plate. ATG_zfPPARa_EcoTox2 is one of 29 assay components calculated in the ATG_EcoTox2 assay. It is designed to make measurements of mRNA induction, a form of inducible reporter, as detected with fluorescence intensity signals by Reverse transcription polymerase chain reaction (RT-PCR) and Capillary electrophoresis technology.The assay endpoint ATG_zfPPARa_EcoTox2 was analyzed in the positive analysis fitting direction relative to DMSO as the negative control and baseline of activity. Using a type of inducible reporter, measures of mRNA for gain-of-signal activity can be used to understand the reporter gene at the transcription factor-level as they relate to the gene PPARa. Furthermore, this assay endpoint can be referred to as a primary readout, because this assay has produced multiple assay endpoints where this one serves a reporter gene function. To generalize the intended target to other relatable targets, this assay endpoint is annotated to the nuclear receptor intended target family, where the subfamily is non-steroidal.
Human liver HepG2 cells are transiently transfected with multiple reporter transcription units (MRTUs) in 6-well plates using FuGene 6 reagent (Roche; 3 ml FuGene/1 mg DNA). The MRTU constructs are regulated by a cis-regulating element (promoter). Each RTU expresses a GAL4-UAS that regulates the transcription of a nearby target reporter gene sequence. A major difference between the CIS and TRANS system is that in CIS activities of endogenous TFs are measured, whereas the TRANS assay evaluates changes in activities of exogenous, chimeric NR-Gal4 proteins. […] At the end of 24 hour incubation, total RNA was isolated using TriZol reagent (Invitrogen). The isolated RNA is then reverse-transcribed using oligo(dT) primer and Mo-MLV reverse transcriptase (Invitrogen) with DNAse I (Ambion) treatment for 30 min. The one-tenth of the produced cDNA was amplified by PCR using Taq DNA polymerase (Invitrogen) and two reporter sequence-specific primers. The PCR products were fluorescently labeled by primer extension with 6-arboxyfluorescein (6-FAM) 5'-labeled reporter sequence-specific primer (2 min at 95 C, 20 s at 68 C and 10 min at 72 C) and these products were digested with 5U of HpaI (New England Biolabs) for 2h at 37 C. The fragments were purified using Qiaquick PCR columns (Qiagen), analyzed on an ABI 3130xL genetic analyzer (Applied Biosystems) with peak positions identified by using a set of X-rhodamine (ROX)-labeled MapMarker1000 molecular weight standards (BioVentures). The raw capillary electrophoresis data was processed using Attagraph software (Attagene).

| Compound | outcome | AC50 |
| --- | --- | --- |
| CC(c1cc2ccccc2s1)N(O)C(N)=O (configuration not stated) | inactive | – |
| CC(C)OC(=O)C(C)(C)Oc1ccc(C(=O)c2ccc(Cl)cc2)cc1 | inactive | – |
| C=C(c1ccc(C(=O)O)cc1)c1cc2c(cc1C)C(C)(C)CCC2(C)C | inactive | – |
| Cc1cccc(Nc2cc(Cl)nc(SCC(=O)O)n2)c1C | – | 8.62 µM (active) |
| Cc1ccc(C)c(OCCCC(C)(C)C(=O)O)c1 | – | 73.6 µM (active) |
| C[C@@H]1C[C@H]2[C@@H]3CCC4=CC(=O)C=C[C@]4(C)[C@@]3(F)[C@@H](O)C[C@]2(C)[C@@]1(O)C(=O)COP(=O)(O)O | inactive | – |
| CN(CCOc1ccc(CC2SC(=O)NC2=O)cc1)c1ccccn1 (configuration not stated) | inactive | – |
| Cc1c(C)c2c(c(C)c1O)CCC(C)(COc1ccc(CC3SC(=O)NC3=O)cc1)O2 (configuration not stated) | inactive | – |
| CC(C)(Oc1ccc(CCNC(=O)c2ccc(Cl)cc2)cc1)C(=O)O | – | 21.6 µM (active) |
| CC(C)(Oc1ccc(Cl)cc1)C(=O)O | inactive | – |
| CC(C)(Oc1ccc(C2CC2(Cl)Cl)cc1)C(=O)O (configuration not stated) | – | 71.9 µM (active) |
| Cc1nc(-c2ccc(C(F)(F)F)cc2)sc1C(=O)NCc1ccc(OC(C)(C)C(=O)O)cc1 | – | 0.0769 µM (active) |
